Results reported in PubChem BioAssay (NCI).
The panel holds about 79,000 compounds, 15% with a hit somewhere; the sample as a whole holds those more often. A number with no mark means an inactive call. Activity calls are given as the source filed them. Rule as the data show it: active = growth inhibition above about 70%; inactive = the rest. Where a SMILES comes first, the peptide text is derived from it. [ ]: non-standard residue; d: D form. The star is where a group is joined. ξ: configuration not given here. X14 = COC1=CC(=O)N(C(=O)C(O*)C(C)C)C1Cc1ccccc1; ξNMe2Val = CC(C)C(C(=O)*)N(C)C; NMeV = CN[CH](C(=O)O)C(C)C

Experiments:
[1] = NCI Yeast Anticancer Drug Screen. Data for the rad50 strain (AID 155);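 also: 0% = growth of vehicle-only cultures of the same strain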; details: S. cerevisiae rad50 strain growth inhibition; at 50.0 µM; hits give high values
Summary of the method: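 Cells are treated with compound, grown, and their growth is then scored against vehicle-only cultures of the same repair-deficient yeast strain.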

[2] = NCI Yeast Anticancer Drug Screen. Data for the mec2-1 strain (AID 157); details: S. cerevisiae mec2-1 strain, at 50.0 µM, hits give high values
Summary of the method: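 Using mec2-1 yeast: add compound, measure growth, express inhibition versus vehicle-treated cultures.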

[3] = NCI Yeast Anticancer Drug Screen. Data for the sgs1 mgt1 strain (AID 161);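 also: 0% = growth of cultures given vehicle only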; details: S. cerevisiae sgs1 mgt1 strain, at 50.0 µM, hits give high values
Summary of the method: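 Growth of a repair-deficient yeast mutant was monitored after compound treatment and expressed as inhibition relative to vehicle-treated cultures.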

[4] = NCI Yeast Anticancer Drug Screen. Data for the cln2 rad14 strain (AID 165);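 also: 0% = growth equal to vehicle treated cultures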; details: S. cerevisiae cln2 rad14 strain, at 50.0 µM, hits give high values
Summary of the method: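 Yeast strain cln2 rad14, bearing defects in cell cycle control and DNA repair, serves as the test system; values reflect growth inhibition compared with vehicle.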

[5] = NCI Yeast Anticancer Drug Screen. Data for the bub3 strain (AID 167); details: S. cerevisiae bub3 mutant strain, at 50.0 µM, hits give high values
Summary of the method: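 Part of a panel of yeast mutants defective in DNA damage repair or cell cycle regulation. Each strain is grown with compound, and inhibition is calculated relative to solvent-treated cultures.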

[6] = NCI Yeast Anticancer Drug Screen. Data for the mlh1 rad18 strain (AID 175); details: S. cerevisiae mlh1 rad18 strain growth inhibition; at 50.0 µM; hits give high values
Summary of the method: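 Steps: expose repair-defective yeast to compound; measure growth; express inhibition against vehicle-treated controls.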

Structure (SMILES)	growth inhibition [1]	growth inhibition [2]	growth inhibition [3]	growth inhibition [4]	growth inhibition [5]	growth inhibition [6]
CN(C)C(=O)Sc1c(S(=O)(=O)F)ccc(Cl)c1Cl	22.4%	14.8%	10.3%	20.9%	6.15%	8.6%
CCOC(=O)CC(Br)C(=O)CBr (centres undefined)	-9.15%	11%	7.15%	-17.8%	2.6%	-9.6%
N#CC(C#N)=Cc1ccccc1O	-8.35%	-2.35%	-1.95%	-5.95%	-19.8%	-9.7%
N.N.N.N.N.O=[N+]([O-])[O-].[Co+3].[O-][Cl+3]([O-])([O-])[O-]	-13.7%	4.6%	-10.5%	-3.15%	-4.45%	-7.75%
CC(=O)OC1CC2(O)C3CCC4CC(O)CCC4(C)C3CCC2(C)C1C1=CC(=O)OC1 (centres undefined)	-11.1%	-19.9%	-9.9%	-6.4%	-32.4%	-1.75%
O=C(COc1ccc(Cl)c(Cl)c1)Nc1ccc[n+](CC(=O)Nc2ccc(S(=O)(=O)F)cc2)c1	32.4%	41.4%	32.5%	96.7% (active)	45%	22.1%
CN1CN(c2ccccc2)C2(CCN(CCc3cc4ccccc4o3)CC2)C1=O	-30.9%	-10.1%	-12.8%	-28.9%	3.4%	-22.2%
C=C(C)CNC1=C(C)C(=O)C2=C(C1=O)[C@H](COC(N)=O)[C@]1(OC)[C@@H]3N[C@@H]3CN21	5.15%	-9.35%	13.3%	23.9%	19.4%	74.7% (active)
O=[N+]([O-])c1ccc(P(=O)(O)O)cc1	-7.5%	-27.7%	0.3%	-22.4%	2.85%	10.4%
COC1=CC(=O)N(C(=O)C(OC(=O)C2CCCN2C(=O)C2CCCN2C(=O)C(C(C)C)N(C)C(=O)C(NC(=O)C(C(C)C)N(C)C)C(C)C)C(C)C)C1Cc1ccccc1 (centres undefined) (ξNMe2Val-V[NMeV]PP-X14; configuration not given here)	16.9%	-21.4%	-4.25%	-7.6%	28.9%	-32.6%
O=C1CC(=O)NC(=S)N1	2.15%	21.1%	-13.5%	-21.4%	4.85%	-5.75%
CCCCCCNP(=O)(OCC)OCC	-6%	-36.9%	5.3%	6.8%	-41.8%	12.3%
C/C=C(/C)C(=O)O[C@H]1CC[C@@]2(C)[C@@H]3CC[C@H]4[C@]5(O)C[C@H](O)[C@@]6(O)[C@@H](CN7C[C@@H](C)CC[C@H]7[C@@]6(C)O)[C@]5(O)C[C@@]42O[C@@]13O	27.1%	-15.9%	18%	0.35%	22.8%	30.6%
CO[C@H](C)[C@](O)(C(=O)OCC1=CC[N+]2([O-])CC[C@H](O)[C@@H]12)C(C)C (some centres undefined)	1.75%	-20.2%	2.35%	7.25%	-8.95%	-10.2%
O=c1ccn(C2OC(CO)C(O)C2[Se]c2ccccc2)c(=O)[nH]1 (centres undefined)	4%	-9.45%	16.8%	6.05%	7.2%	27.1%
CN(C)C1OCCO1	-8.45%	-36.1%	-11%	1.4%	-7.05%	-3.35%
[Fe+2].[c-]1[c-][c-][cH-][c-]1.[c-]1[c-][c-][cH-][c-]1.c1cc[c]([Pb]([c]2ccccc2)[c]2ccccc2)cc1	66.5%	85% (active)	83.9% (active)	65.5%	78.3% (active)	87.8% (active)
COc1cc2c(c(OC)c1O)-c1ccc(OC)c(=O)cc1[C@@H](NC(=O)C(F)(F)F)CC2	14.5%	28.3%	-3.25%	15.7%	7.9%	11.3%
CCOP(C)(=O)C(N)Cc1ccc(OC)c(OC)c1 (centres undefined)	-39.6%	-59.5%	-40.1%	-16.4%	1.1%	-34.5%
CN(C)C(=O)Oc1ccc(Cl)cc1Cl	9.2%	18.1%	-5.8%	-7.3%	-9.35%	32.6%

Structure (SMILES)	growth inhibition [1]	growth inhibition [2]	growth inhibition [3]	growth inhibition [4]	growth inhibition [5]	growth inhibition [6]
O=C(CC(=O)C(F)(F)F)c1ccco1.[Co]	-16.5%	-17.2%	-16.5%	-10.5%	-7.8%	3.55%
[CH3][Sn]([CH3])([n]1cnc(N)nc1=O)[n]1cnc(N)nc1=O	4.75%	0%	-10.3%	-1.45%	-2.55%	-60.4%
N#CCCc1ccccc1	-2.25%	-7.95%	-1.95%	-12.8%	-1.1%	0.65%
COC(=O)CN(C)P(=O)(N1CC1)N1CC1	13.4%	7.15%	-4.1%	-10.2%	-2.8%	-10.1%
CN(C(=O)CCl)c1ccccc1	15.3%	13.7%	8.5%	11.2%	9.75%	26.9%
CC(=O)[O][Sn]([CH2]C1CCCC1)([CH2]C1CCCC1)[CH2]C1CCCC1	99.3% (active)	99.3% (active)	99.4% (active)	98.9% (active)	99% (active)	99.1% (active)
CCOP(=O)(OCC)/C(C#N)=C/c1ccco1	-2.55%	-25.4%	-9.65%	21.8%	-16.5%	-21.8%
O=S1(F)=NP(N2CC2)(N2CC2)=NP(N2CC2)(N2CC2)=N1 (centres undefined)	22.6%	-3.15%	-9.7%	6.6%	-19.6%	-39.9%
Nc1c([N+](=O)[O-])cncc1[N+](=O)[O-]	-30.6%	-4.15%	-14.3%	-40.6%	-41.9%	-6.8%
COC[C@H]1OC(=O)c2coc3c2[C@@]1(C)C1=C(C3=O)[C@@H]2CCC(=O)[C@@]2(C)C[C@H]1OC(C)=O	92.3% (active)	93.3% (active)	89.4% (active)	89.1% (active)	86.1% (active)	88.8% (active)
O=C/C=C/c1ccccc1.[Fe+2].[c-]1[c-][c-][cH-][c-]1.[c-]1[c-][c-][cH-][c-]1	4.65%	-48.2%	1.65%	7.85%	11.4%	0.4%
CC1(C)COP(=S)(SCCC#N)OC1	-38.8%	-7.1%	0.95%	-29.4%	12.8%	-0.55%
c1ccc(-c2c[se]nn2)cc1	4.65%	-10.1%	-2.6%	-26.6%	-11.2%	10.1%
COC(=O)C[N+]1(C)C2CCC1CC(O)C2 (centres undefined)	1.5%	2.75%	0.55%	-23.3%	-17.1%	9.95%
CN1CCN(c2cc3nsnc3c3nsnc23)CC1	0.3%	-7.3%	-15.1%	8.6%	-12.7%	18.1%
O=[N+]([O-])c1ccc(Cl)c(OCCCOc2ccc(S(=O)(=O)F)cc2)c1	-8.7%	-6.9%	8.05%	3.7%	-3.75%	7.85%
S=P(N1CCCCC1)(N1CCCCC1)N1CCCCC1	-6.95%	-6.8%	-3.15%	-17.8%	-4.2%	-7.1%
OC1(C#[C][Hg][C]#CC2(O)CCCCC2)CCCCC1	95.2% (active)	89.5% (active)	90.7% (active)	97.3% (active)	97.4% (active)	95.4% (active)
CCC(/C=N/N=C(N)N)=N\N=C(N)N	8.4%	-2.6%	-0.75%	-18.4%	19.9%	-10.3%
